CYP2C9 inh: blockers of cytochrome P450 2C9 activity – biochemical, luminescence, ADME assay, primary screen | P11712 | CYP2C9 Supersomes, luciferin-H conversion | inhibition, % at 5 µM | actives 20% (n = 96,000);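 active means blocking of liver enzyme CYP2C9 beyond about 50% at 5 µM, limit read from the data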
CYP2C19 activ: human CYP2C19 activators, primary screen, biochemical, luminescence; Cytochrome P450 2C19 (Homo sapiens), P33261; recombinant CYP2C19, luciferin-H EGE luminescence; hits give high values; 0 = fully inhibited enzyme, 1 = untreated enzyme; activation factor at 5 µM; 96,000 tested, under 10 active; AID 1025, 2008;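 active means activation factor of at least 2 at 5 µM in the primary screen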;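 further: 0 = wells with 2.5 mM tranylcypromine and 1 = vehicle-only wells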
CYP2C19 inhib: blockers of cytochrome P450 2C19 activity – biochemical, luminescence, ADME assay, primary screen; CYP2C19 Supersomes, luciferin-H EGE luminescence, 30 min; actives 21% (n = 96,000); inhibition, % at 5 µM; P33261;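 active means CYP2C19 inhibition above a set limit at 5 µM in the primary screen, cut at about 50% in these data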;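 further: plate controls were negative control wells for no effect and 2.5 mM tranylcypromine positive control for full effect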
Cav32 inh: Cav3.2 calcium influx blockers – cell-based, Fluo-4 calcium fluorescence, FDSS, MLSMR library, primary screen; Voltage-dependent T-type calcium channel subunit alpha-1H (Homo sapiens), O95180; Cav3.2-expressing cells; hits give low values; B-score at 10 µM; actives 4% (n = 100,000); AID 449739, 2010;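 active means single-dose well whose peak fluorescence ratio is a statistical outlier from its plate by either plate-standardised score or position-corrected B-score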
CYP2C9 act: human CYP2C9 activators, primary screen, biochemical, luminescence; activation factor at 5 µM; AID 1024, 2008; recombinant CYP2C9, luciferin-H conversion; hits give high values; factor 1 = untreated enzyme, 0 = blocked; actives 1.4% (n = 96,000);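 active means activation factor of 2 or more for CYP2C9 at a 5 µM dose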;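 further: 0 = sulfaphenazole-blocked wells and 1 = vehicle-only wells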
* hit, by the source's call; x = no result given. Compounds with a hit are over-represented: about 27% of the library has one in this group of screens.

SMILES | CYP2C9 inh | CYP2C19 activ | CYP2C19 inhib | Cav32 inh | CYP2C9 act
CCCCn1c(NC(=O)c2ccccc2)nc2ccccc21 | 73.4* | 0.4 | 60.8* | -1.12 | 0.3
O=C(CSc1nnc(CNC(=O)c2ccccc2F)o1)c1ccc(Cl)cc1 | 53.5* | 0.6 | 37.3 | -0.000536 | 0.5
O=C(NCC(c1cccnc1)N1CCN(c2ccccc2)CC1)c1ccco1 (stereo not given) | x | x | x | -0.0187 | x
CC(C)NC(=O)CCCOc1ccc(Cl)cc1Cl | 24.7 | 0.4 | 59.3* | -0.452 | 0.8
CC1CCN(S(=O)(=O)c2cn(CC(=O)N3CCN(C)CC3)c(=O)c3ccccc23)CC1 | 31.3 | 0.9 | 14.9 | 1.06 | 0.7
CCCCOC(=O)C1Cc2ccccc2C(=O)O1 (stereo not given) | 24.5 | 0.2 | 85.0* | -0.0347 | 0.8
CCOC(=O)N1CCN(S(=O)(=O)c2cccs2)CC1 | 24.2 | 0.4 | 56.9* | 0.08 | 0.8
COc1cccc(N(C(=O)c2cccs2)c2nc3ccccc3s2)c1 | 20.7 | 1 | 4.7 | -0.391 | 0.8
Cc1ccc(C(=O)NC(=S)NCC2CCCO2)cc1 (stereo not given) | 37.1 | 0.3 | 68.3* | 0.906 | 0.6
CC1=C(C(=O)OC(C)C)C(c2ccccn2)n2ncnc2N1 (stereo not given) | 4.6 | 1 | 4.0 | 0.425 | 1
Cc1ccc(NC(=O)CS(=O)CC(=O)NC(C)CCc2ccco2)cc1Cl (stereo not given) | 16.3 | 0.7 | 34.0 | -0.519 | 0.8
CCOC(=O)c1cc2cc(CC(=O)c3ccc(OCC)cc3O)ccc2o1 | 54.2* | 0.3 | 69.0* | -0.465 | 0.5
CC(C)N=C(NC#N)SCc1ccc(F)cc1 | 62.6* | 0.1 | 94.6* | 0.753 | 0.4
Cc1cc(OC(=O)c2c(C)cc(OC(=O)c3c(C)cc(O)cc3O)cc2O)cc(O)c1C(=O)O | x | x | x | -1.63 | x
C=CCc1c(C)nc(C)nc1N/N=C/c1ccc(N(C)C)cc1 | 1.2 | 0.7 | 26.8 | 0.226 | 1
O=c1c2ccc(Cl)cc2nc(-c2cccc(C(F)(F)F)c2)n1O | 37.0 | 0.9 | 10.7 | -5.85* | 0.6
COCC(C)NS(=O)(=O)c1ccc(OC)cc1 (stereo not given) | -20.6 | 0.4 | 61.4* | 0.366 | 1.2
N/C(=N\OC(=O)Cc1ccc(Cl)cc1)c1cccnc1 | -11.7 | 1 | -3.9 | 0.626 | 1.1
O=c1nc(-c2ccccc2)cc(C(F)(F)F)[nH]1 | 51.4* | 0.9 | 12.9 | 0.0231 | 0.5
COC(=O)c1ccc(CSc2nc3c(c(=O)n2-c2ccc(C)cc2)SCC3)o1 | 93.2* | 0.4 | 64.6* | -0.28 | 0.1
COCCn1c(C)cc(C(=O)COC(=O)c2ccc3ncsc3c2)c1C | -98.7 | 0.7 | 28.6 | -0.000443 | 2*
CCOC(=O)C(NC(=O)CC)C(O)c1cccc([N+](=O)[O-])c1 (stereo not given) | -2.8 | 0.9 | 5.0 | 0.809 | 1
CCOc1ccc(OCC)c(NC(=O)CCn2cccc2)c1 | 9.2 | 0.8 | 21.5 | 0.299 | 0.9
COCCNC(=O)c1cc(-c2ccccc2OC)on1 | -158.1 | 0.8 | 24.5 | -1.32 | 2.6*
Cc1nn(Cc2ccccc2)c(C)c1C(=O)OCC(=O)c1cc(C)n(C2CC2)c1C | -41.0 | 0.7 | 26.1 | -4.75* | 1.4
SMILES | CYP2C9 inh | CYP2C19 activ | CYP2C19 inhib | Cav32 inh | CYP2C9 act
COc1ccc(NC(=O)CSc2nccc(C)n2)cc1 | -4.5 | 0.5 | 50.7* | -0.548 | 1
CNC(=O)CSc1nnc(-c2ccncc2)n1Cc1ccccc1 | 13.3 | 0.8 | 17.0 | 0.095 | 0.9
CCOCCCNc1ncc2c(n1)CC(c1ccc(C)cc1)CC2=O (stereo not given) | 58.8* | 0.6 | 41.0 | -0.648 | 0.4
COCc1cc(=O)[nH]c(/N=C(\N)Nc2ccccc2C)n1 | -1.2 | 1 | -4.9 | -0.0465 | 1
COc1ccc(OC)c(S(=O)(=O)Nc2cccc(C(C)=O)c2)c1 | 66.2* | 0 | 98.2* | -0.174 | 0.3
CCc1nnc(NC(=O)C2CCN(c3nc(C)cc(C)n3)CC2)s1 | 24.1 | 1 | -2.7 | 2.28 | 0.8
Cc1ccc(-c2noc(CCC(=O)NCCCN3CCN(c4cccc(Cl)c4)CC3)n2)cc1 | 73.8* | 0.6 | 37.9 | -0.0838 | 0.3
Fc1ccc(Nc2nc(Oc3ccccc3F)nc(N3CCCC3)n2)cc1 | 39.3 | 1.2 | -19.0 | 0.313 | 0.6
O=C(c1cc(-c2ccccc2)nc2ccccc12)N1CCOCC1 | 8.4 | 0.8 | 16.0 | -1.68 | 0.9
CCOc1ccc2nc(NC(NC(=O)CC)(C(=O)OC)C(F)(F)F)sc2c1 (stereo not given) | 43.5 | 0.3 | 70.2* | 0.0144 | 0.6
O=C1CSC(c2cn(-c3ccccc3)nc2-c2cccs2)N1Cc1ccccc1 (stereo not given) | 1.7 | 1.1 | -10.0 | x | 1
Cc1cc(N2CCOCC2)nc(-c2ccc([N+](=O)[O-])cc2)n1 | 12.0 | 0.8 | 21.5 | x | 0.9
COc1cc(C2NC(C(=O)O)CS2)ccc1OCc1ccccc1C#N (stereo not given) | 26.6 | 0.4 | 58.8* | 0.163 | 0.7
CCS(=O)(=O)c1nc2ccccc2n1Cc1ccccc1Cl | 61.8* | 0.1 | 91.3* | -3.22 | 0.4
O=C(Nc1c(C(=O)NCc2ccco2)cnn1-c1ccccc1)c1ccc(F)cc1 | 41.9 | 0.6 | 42.6 | -0.14 | 0.6
CC(C)CN1C(=O)NC(NC(=O)c2ccco2)(C(F)(F)F)C1=O (stereo not given) | 16.2 | 0.4 | 55.5* | 0.753 | 0.8
COc1ccc(C(=O)CSc2nnc(-c3cc(C)cc(C)c3)o2)cc1 | -13.4 | 0.4 | 62.2* | -0.466 | 1.1
Oc1ccc(CNC2CCCCC2)cc1 | -13.0 | 1 | -3.9 | x | 1.1
CCc1nc2ccc(F)cc2c(C(=O)NC2CCCCC2C)c1C (stereo not given) | 76.9* | 0.6 | 36.7 | -2.77 | 0.2
C=CCn1c(Cc2cccs2)nnc1SCC(=O)Nc1cc(OC)cc(OC)c1 | 39.0 | 0.2 | 78.8* | 1.17 | 0.6
CC(CCc1ccco1)NC(=O)Nc1cccc(F)c1 (stereo not given) | 83.0* | 0.2 | 83.6* | -0.663 | 0.2
Cc1cc(C)c(C)c(S(=O)(=O)NCC(=O)Nc2sc3c(c2C(N)=O)CCCC3)c1C | 22.1 | 0.7 | 31.6 | -0.00181 | 0.8
CC1(c2ccc(Cl)c(Cl)c2)NC(=S)N2C1NC(=S)N2c1ccccc1 (stereo not given) | 36.9 | 0.2 | 78.3* | -5.42* | 0.6
CCC(=O)N(Cc1ccco1)c1nc(-c2cc(OC)ccc2OC)cs1 | x | x | x | 0.601 | x
CCn1nccc1C(=O)Nc1ccc(Cl)cc1Cl | 33.8 | 0.4 | 63.4* | -0.377 | 0.7
Nc1nc(-c2cccc(Br)c2)cs1 | -0.3 | 0.4 | 63.6* | 0.388 | 1

Bioassay records deposited in PubChem by several laboratories.
